Screens deposited in PubChem by Broad Institute.
The entries come from a sample that favours hits as a whole.
PD-1 reverse act: activators reversing PD-1 mediated T-cell inhibition | primary human CD4 T cells, PD-L1 beads, CellTiter-Glo 96 h | activation, % (no concentration beside the values) | 29,000 tested, under 10 active; call rule not given here
U2OS ROS induce: cancer cell ROS induction; U2OS ROS induction, H2DCF-DA fluorescence; ROS induction (% of piperlongumine), % at 10 µM; 46,000 tested, 2% active; in the data active = ROS induction above about 79%, passing the limit was not always enough; inconclusive = no clear call, values can overlap the other calls
NOMO-1 viab: STK33 inhibitor candidate reducing NOMO-1 cell viability; NOMO-1 AML viability, CellTiter-Glo luminescence, 72 h; inhibition, % (no concentration beside the values); 37,000 tested, 7.5% active; in the data active = inhibition above about 80%; inconclusive = no clear call, values can overlap the other calls
Each line names hits and unclear results; the compound was inactive in the other large screens.

CCNC(=O)c1c(-c2ccccc2)noc1C	none (no result: PD-1 reverse act, NOMO-1 viab)
Cc1ccc(S(=O)(=O)Nc2ccc3c(c2)CC(=O)N([C@H](C)CO)C[C@@H](C)[C@@H](CN(C)Cc2ccc(Cl)c(Cl)c2)O3)cc1	NOMO-1 viab 116
C[C@@H]1CN([C@@H](C)CO)C(=O)c2cc(NC(=O)C3CC3)ccc2O[C@@H]1CN(C)Cc1ccc(C(=O)Nc2ccccc2N)cc1	NOMO-1 viab 105.5
C[C@H](CO)N1C[C@H](C)[C@H](CN(C)Cc2ccc(C(F)(F)F)cc2)Oc2ccc(NS(=O)(=O)c3ccc(F)cc3)cc2CC1=O	NOMO-1 viab 103 (no result: PD-1 reverse act)
CCCN(C(=O)c1ccc2c(=O)n3c(nc2c1)CCCC3)c1ccc(Cl)c(Cl)c1	none (no result: PD-1 reverse act, NOMO-1 viab)
c1ccc(-c2csc(N3CCC(c4ccccc4)C3)n2)cc1 (centres undefined)	none (no result: PD-1 reverse act, NOMO-1 viab)
COc1ccc(CN(C)C[C@H]2Oc3c(NC(=O)Nc4ccc5c(c4)OCO5)cccc3C(=O)N([C@H](C)CO)C[C@@H]2C)cc1	none (no result: PD-1 reverse act)
C[C@H](CO)N1C[C@H](C)[C@H](CN(C)S(=O)(=O)c2cccc(F)c2)Oc2ncc(-c3cccc(C(F)(F)F)c3)cc2C1=O	none (no result: PD-1 reverse act, NOMO-1 viab)
C[C@H](CO)N1C[C@H](C)[C@H](CN(C)Cc2ccc(C(=O)Nc3ccccc3N)cc2)Oc2c(NC(=O)C3CC3)cccc2C1=O	NOMO-1 viab 122
COc1ccc(NC(=O)CSc2nnc(-c3ccccc3)c(-c3ccccc3)n2)cc1	none
Cc1cc2nc(-c3ccc(C)c(NC(=O)COc4ccc([N+](=O)[O-])cc4)c3)oc2cc1C	NOMO-1 viab 94
CCCc1cc(=O)oc2cc3occ(-c4ccccc4)c3cc12	none (no result: PD-1 reverse act, NOMO-1 viab)
C[C@@H]1CN([C@H](C)CO)C(=O)c2cc(NC(=O)Nc3ccc(C(F)(F)F)cc3)ccc2O[C@H]1CN(C)C(=O)Nc1cccc2ccccc12	NOMO-1 viab 117 (no result: PD-1 reverse act)
C[C@@H]1CN([C@H](C)CO)C(=O)Cc2cc(NC(=O)Cc3ccccc3)ccc2O[C@@H]1CN(C)Cc1ccc(Cl)c(Cl)c1	U2OS ROS induce inconclusive, NOMO-1 viab 127
CN(C)C(=O)N1CCC(C(=O)N2CCC3(CC2)OCCO3)CC1	none (no result: PD-1 reverse act, NOMO-1 viab)
C[C@@H]1CN([C@H](C)CO)C(=O)c2cccc(NC(=O)Nc3ccc(F)cc3)c2O[C@H]1CN(C)S(=O)(=O)c1cccs1	none
C[C@H](CO)N1C[C@H](C)[C@@H](CN(C)Cc2ccc(-c3ccccc3)cc2)Oc2c(NC(=O)Nc3ccc(F)cc3)cccc2C1=O	none
CC1CN(C(=O)Nc2ccc(Cl)cc2)c2ccccc2O1 (centres undefined)	none (no result: PD-1 reverse act, NOMO-1 viab)
C=C(CO)C(=O)O[C@H]1C[C@@]2(C)OC(=O)/C(=C/C)[C@@]23CC[C@@](C)(O)CC(=O)[C@@]1(C(=C)C(=O)OC)O3	none (no result: PD-1 reverse act, NOMO-1 viab)
CCOc1ccc2c(c1)C(C)=CC(C)(C)N2	none (no result: PD-1 reverse act)
Cc1ccc(-c2cc(=O)c3ccc4ccccc4c3o2)cc1	U2OS ROS induce 94.9 (no result: PD-1 reverse act, NOMO-1 viab)
COc1cc2c(cc1OC)C(COc1ccc(F)cc1)N(C(=O)c1ccc(Cl)cc1)CC2 (centres undefined)	none (no result: PD-1 reverse act, NOMO-1 viab)
N#Cc1nn(-c2ccccc2)c(=O)[nH]c1=O	none (no result: PD-1 reverse act, NOMO-1 viab)
CC(=O)N(C)CCc1ccc(C)[n+]([O-])c1	none (no result: PD-1 reverse act, NOMO-1 viab)
C[C@@H]1CN([C@H](C)CO)C(=O)Cc2cc(NS(=O)(=O)c3ccc(F)cc3)ccc2O[C@H]1CN(C)Cc1ccc(Oc2ccccc2)cc1	NOMO-1 viab 127
N#Cc1ccc(CSc2nc(-c3cccs3)c3c(c2C(=O)O)CCCC3)cc1	none
C[C@@H]1CN([C@H](C)CO)C(=O)c2cc(NC(=O)C3CCCCC3)ccc2O[C@@H]1CN(C)Cc1ccc(C(=O)Nc2ccccc2N)cc1	NOMO-1 viab inconclusive
C[C@H](CO)N1C[C@H](C)[C@@H](CN(C)Cc2ccccc2)Oc2c(NC(=O)Nc3ccc4c(c3)OCO4)cccc2C1=O	none
CCCCS(=O)(=O)/C=C/C1C2C=CC(C2)C1S(=O)(=O)CCCC (centres undefined)	none (no result: PD-1 reverse act, NOMO-1 viab)
Cc1cccc(C2Sc3ccccc3N=C3c4ccccc4C(=O)C32)c1 (centres undefined)	U2OS ROS induce 106, NOMO-1 viab 104
CCOc1ccc(-c2nc(SCc3ccc(C(=O)OC)o3)n[nH]2)cc1	NOMO-1 viab inconclusive
CC1CCCN(S(=O)(=O)c2ccccc2)C1 (centres undefined)	none (no result: PD-1 reverse act, NOMO-1 viab)
Cc1ccc(S(=O)(=O)N(C)C[C@H]2Oc3c(NC(=O)c4ccc(-c5nccs5)cc4)cccc3C(=O)N([C@@H](C)CO)C[C@H]2C)cc1	none
O=C(Nc1ccc(N2CCCCC2)cc1)c1ccncc1	U2OS ROS induce 87
Cc1ccc(S(=O)(=O)N(C)C[C@@H]2Oc3c(NC(=O)CCCCCC(=O)Nc4ccccc4N)cccc3C(=O)N([C@@H](C)CO)C[C@H]2C)cc1	none
C[C@H]1CN([C@@H](C)CO)C(=O)Cc2cc(NC(=O)Nc3ccc4c(c3)OCO4)ccc2O[C@H]1CN(C)CC1CCCCC1	none
CCOC(=O)C(C)Sc1ncnc2c1nnn2-c1ccc(OC)cc1 (centres undefined)	U2OS ROS induce 179 (no result: PD-1 reverse act, NOMO-1 viab)
C[C@@H]1CN([C@H](C)CO)C(=O)Cc2cc(NS(=O)(=O)c3ccccc3)ccc2O[C@H]1CN(C)Cc1ccc(Oc2ccccc2)cc1	none
C[C@@H]1CN([C@@H](C)CO)C(=O)Cc2cc(NC(=O)Nc3ccc(F)cc3)ccc2O[C@@H]1CN(C)CC1CCCCC1	NOMO-1 viab 81
C[C@@H]1CCCCO[C@H](CN(C)Cc2ccc(Cl)c(Cl)c2)[C@@H](C)CN([C@H](C)CO)C(=O)c2cc(NC(=O)CCCCCC(=O)Nc3ccccc3N)ccc2O1	NOMO-1 viab 125.7
Cc1noc(C)c1S(=O)(=O)N(C)C[C@@H]1Oc2c(NC(=O)c3ccc(-c4nccs4)cc3)cccc2C(=O)N([C@H](C)CO)C[C@@H]1C	none
CCOC(=O)c1c(NC(=O)N2CCOc3ccc(Cl)cc32)sc2c1CCCC2	none (no result: PD-1 reverse act, NOMO-1 viab)
COc1ccc(NC(=O)Nc2ccc3c(c2)CC(=O)N([C@H](C)CO)C[C@@H](C)[C@@H](CN(C)Cc2ccc(C(F)(F)F)cc2)O3)cc1	NOMO-1 viab 90.2 (no result: PD-1 reverse act)
C[C@H]1CN([C@@H](C)CO)C(=O)c2cc(NC(=O)Nc3cccc4ccccc34)ccc2O[C@@H]1CN(C)C(=O)Nc1ccccc1	none
c1ccc(-c2ccc3ccccc3n2)nc1	NOMO-1 viab 104
CC(C)=CCOc1c2ccoc2cc2oc(=O)ccc12	none
O=C(CC1C(=O)N(c2ccccc2)C(=S)N1CCc1ccc(F)cc1)Nc1ccc(F)cc1 (centres undefined)	none (no result: PD-1 reverse act, NOMO-1 viab)
C[C@H](CO)N1C[C@H](C)[C@@H](CN(C)CC2CCCCC2)Oc2ccc(NC(=O)Nc3cccc4ccccc34)cc2C1=O	none
CCOC(=O)c1c(C)n(CC)c2ccc(OC)cc12	none (no result: PD-1 reverse act, NOMO-1 viab)
COc1ccc(CCNC(=O)c2ccc(/C=C3\Oc4ccccc4NC3=O)cc2)cc1OC	none (no result: PD-1 reverse act, NOMO-1 viab)
CC(C)c1ccc(NC(=O)CN2C(=O)c3ccccc3Sc3ccc(C(=O)N4CCCC4)cc32)cc1	none (no result: PD-1 reverse act, NOMO-1 viab)
C[C@@H]1CN([C@@H](C)CO)C(=O)c2cccc(NC(=O)Nc3ccc4c(c3)OCO4)c2O[C@H]1CN(C)Cc1ccccc1	NOMO-1 viab 106.6
C[C@H](CO)N1C[C@H](C)[C@H](CN(C)CC2CCCCC2)Oc2c(NC(=O)c3ccc(-c4nccs4)cc3)cccc2C1=O	none
